Test results reported in PubChem BioAssay (NCI).
About 83,000 compounds went through this panel and 20% of them were active in at least one assay; those are over-represented in the sample as a whole.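 Percent growth is the endpoint: 0 to 100 indicates growth inhibition (40 means 60% inhibition), 0 means no net growth, and negative values indicate cell death.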 Unmarked numbers belong to inactive results. Calls of active or inactive are those of the source. Rule for the calls: active = growth percent below 10; inactive = the rest.

What was measured:
Assay in all cases: NCI-60 one-dose screen, 48 h (100 = growth as untreated, 0 = no growth, -100 = all killed)
Conditions in all cases: 10 µM unless noted
[1] = tested on: NCI-H23 lung
[2] = tested on: NCI-H226 lung
[3] = tested on: NCI-H322M lung
[4] = tested on: HOP-62 NSCLC
[5] = tested on: NCI-H460 lung
[6] = tested on: HOP-92 NSCLC
[7] = tested on: NCI-H522 lung
[8] = tested on: A549/ATCC NSCLC
[9] = tested on: 786-0 renal
[10] = tested on: COLO 205 colon
[11] = tested on: DU-145 prostate
[12] = tested on: K-562 leukemia
[13] = tested on: MALME-3M melanoma
[14] = tested on: MDA-MB-231 breast
[15] = tested on: RXF 393 renal
[16] = tested on: SF-268 CNS
[17] = tested on: SF-295 CNS
[18] = tested on: SF-539 CNS
[19] = tested on: UACC-257 melanoma
[20] = tested on: M14 melanoma

Compound	growth [1]	growth [2]	growth [3]	growth [4]	growth [5]	growth [6]	growth [7]	growth [8]	growth [9]	growth [10]	growth [11]	growth [12]	growth [13]	growth [14]	growth [15]	growth [16]	growth [17]	growth [18]	growth [19]	growth [20]
N#Cc1cccc(F)c1	106%	109%	115%	110%	118%	113%	102%	109%	101%	114%	125%	94.4%	110%	101%	114%	110%	109%	88.9%	110%	102%
CC1(C)CC[C@]2(c3nnc(-c4ccncc4)o3)CC[C@H]3C(=CC[C@H]4[C@@]3(C)CC[C@H]3C(C)(C)C(=O)CC[C@]43C)[C@@H]2C1	71.7%	60.6%	94.4%	85.7%	40.4%	76%	64.2%	73.9%	66.3%	67.9%	86.3%	40.8%	86.9%	72.8%	79%	81.4%	89.7%	76.3%	70.6%	84%
N#CC1CCc2c(c(-c3cn[nH]c3C(F)(F)F)nc3c(F)cc4[nH]ncc4c23)C1 (stereo not given)	25.3%	48.8%	30.8%	34.8%	38.9%	36.5%	-14.6% (active)	75%	36.8%	7.05% (active)	48.2%	36.3%	18.1%	20.3%	21.7%	23.1%	73.8%	20.4%	48.6%	18.9%
O=C(O)c1[nH]c(=O)[nH]c(=O)c1[N+](=O)[O-]	109%	108%	119%	104%	115%	88%	138%	106%	106%	112%	134%	89.7%	124%	110%	113%	117%	104%	103%	97.7%	110%
S=C(Nc1ccc(-c2nc(N3CCOCC3)c3cccn3n2)cc1)Nc1cccnc1	37.7%	38.2%	35.7%	46.6%	43.2%	-3.48% (active)	4.32% (active)	24.1%	36.7%	28%	18.6%	26.2%	24.7%	41.3%	17.9%	53.1%	25.6%	10%	50.9%	32.1%
C#CCn1cnc2c(Nc3cccc(NC(=O)C=C)c3)ncnc21	89.7%	66.3%	103%	75.2%	80.3%	68.5%	79.4%	63.9%	61.7%	84.4%	86.4%	72.7%	78.9%	80%	85.2%	63.4%	80.5%	66.8%	75.6%	76.6%
O=S(=O)(NCCNc1cc(-c2c(-c3cccc(O)c3)nc3sccn23)ccn1)c1ccc(C(F)(F)F)cc1	51.9%	38.1%	61.5%	71.8%	21.1%	61.9%	38.1%	28.6%	38.6%	42.6%	43.1%	22.8%	57.8%	53.2%	42.1%	34.9%	31.2%	62.3%	51.8%	36.9%
CCOC(=O)c1c(C)c2c(n1C)CSc1cc(C(=O)c3ccccc3)c(=O)[nH]c1-2	81.7% [100 µM]	98.3% [100 µM]	90.5% [100 µM]	103% [100 µM]	79.6% [100 µM]	84.4% [100 µM]	97.5% [100 µM]	78.9% [100 µM]	106% [100 µM]	117% [100 µM]	100% [100 µM]	102% [100 µM]	90.8% [100 µM]	87.1% [100 µM]	134% [100 µM]	90.8% [100 µM]	103% [100 µM]	94.7% [100 µM]	120% [100 µM]	108% [100 µM]
Nc1nc2c([nH]1)c1[nH]c3ccccc3c1c1[nH]c3ccccc3c21	63.5%	78.3%	25.6%	67.8%	8.05% (active)	-2.6% (active)	26.4%	85.5%	30.9%	-81.3% (active)	50.2%	-41.6% (active)	-72.4% (active)	-38.7% (active)	-7.44% (active)	71.9%	42.8%	55.6%	103%	-68.9% (active)
CCCCOC(=O)OCc1cc(=O)c(O)co1	95.3%	94.3%	94.1%	109%	101%	107%	91.1%	102%	98.6%	111%	113%	97.4%	102%	114%	113%	105%	96.3%	100%	104%	106%
CN(C)CC(=O)Nc1ccc2ncnc(Nc3ccc(Oc4cccc(C(F)(F)F)c4)c(Cl)c3)c2c1	75.9%	80.7%	45.3%	76.5%	8.52% (active)	37.9%	67.7%	47.5%	59.4%	35.9%	48.2%	3.41% (active)	69.7%	49.1%	50.6%	61.3%	90.3%	90.8%	85.6%	59.5%
Brc1ccc(-n2cc(-c3nn[nH]n3)c(-c3cccs3)n2)cc1	92.9%	80.2%	91.9%	91.3%	105%	88.2%	88%	89.1%	96.6%	117%	107%	100%	93.7%	88.1%	105%	100%	95.3%	96%	96.1%	95.9%
CCCCNc1ccc(C#N)c(OCCN(CC)CC)c1	92.8%	88%	100%	101%	104%	94.4%	92.8%	101%	112%	100%	113%	86%	109%	99.3%	103%	103%	107%	111%	114%	104%
CCOP(=O)(OCC)c1nc(-c2ccccc2)oc1NCc1cccnc1	102%	104%	106%	100%	107%	114%	92.8%	104%	104%	117%	107%	102%	100%	108%	110%	104%	106%	96.2%	109%	111%
Cn1ccc2c3c(ccc21)CC3=O	97%	100%	116%	111%	108%	114%	98.4%	105%	107%	119%	120%	111%	121%	103%	115%	110%	112%	126%	114%	107%
COc1cc(-c2cc(-c3cccs3)c(C#N)c(N3CCOCC3)n2)cc(OC)c1OC	101%	111%	100%	134%	11.1%	101%	80.3%	83.6%	37.7%	56.4%	98.7%	10.9%	116%	65.4%	40.6%	113%	62%	58.9%	20.7%	44.6%

Compound	growth [1]	growth [2]	growth [3]	growth [4]	growth [5]	growth [6]	growth [7]	growth [8]	growth [9]	growth [10]	growth [11]	growth [12]	growth [13]	growth [14]	growth [15]	growth [16]	growth [17]	growth [18]	growth [19]	growth [20]
COc1ccc(N2CCC(=O)NC2=S)cc1	96.2%	98.6%	112%	107%	104%	125%	88.9%	108%	104%	106%	115%	107%	110%	102%	109%	99.8%	100%	99.4%	108%	98.7%
CC(C)CCNC(=O)Cn1cccc(NC(=O)OCc2ccccc2)c1=O	88%	87.4%	112%	93.8%	102%	91.5%	88.2%	95.6%	111%	108%	109%	114%	104%	107%	106%	102%	107%	115%	104%	116%
O=C(CSc1nc2ccc([N+](=O)[O-])cc2[nH]1)Nc1ccc(F)cc1	40.4%	48.9%	86.5%	105%	56.8%	-6.84% (active)	30.1%	58.2%	62.7%	68.3%	66.8%	42.1%	36.3%	80.3%	87.8%	68.8%	52.1%	79.8%	44.5%	59.9%
COc1ccc2[nH]cc(C(c3cc(F)cc(F)c3)c3c[nH]c4ccc(OC)cc34)c2c1	67.2%	97.4%	70.3%	93.4%	64.4%	54.3%	69.3%	69.4%	92.4%	78.1%	95.9%	59%	206%	78.8%	80.5%	80%	79.1%	93.4%	84.3%	86.6%
CCC(=C(c1ccc(OCCN2CCCC2)cc1)c1ccc(OCCN2CCCC2)cc1)c1ccc(Cl)cc1	77.1%	105%	20%	60.2%	-86.9% (active)	38.7%	23.5%	-28% (active)	-94.2% (active)	-64.8% (active)	26.4%	-21.2% (active)	-82.1% (active)	-70.9% (active)	13.7%	49.8%	-61.9% (active)	-88.4% (active)	-58% (active)	-75% (active)
CCc1n(Cc2ccc3ccccc3c2)cc[n+]1Cc1ccc2ccccc2c1	-14.6% (active)	6.75% (active)	44.3%	11.9%	5.54% (active)	-31.4% (active)	-25.4% (active)	28.5%	35.7%	-67.5% (active)	23.8%	8.91% (active)	-21.9% (active)	-18.9% (active)	1.07% (active)	12.5%	6.3% (active)	12.6%	-38.2% (active)	-9.48% (active)
CCOC(=O)C(=Cc1cccc(Br)c1)C(=O)OCC	17.7%	45.2%	65.5%	85.1%	68.2%	12.9%	23.9%	41.8%	47.4%	46.6%	4.57% (active)	21.3%	73.1%	38.1%	40.3%	25.7%	97%	4.36% (active)	35%	32.9%
C=C(C)[C@@H]1CC[C@]2(C(=O)N3CCN(C)CC3)CC[C@]3(C)[C@H](CC[C@@H]4[C@@]5(C)CC(=C/c6ccncc6)/C(=N/O)C(C)(C)[C@@H]5CC[C@]43C)[C@@H]12	78.1%	88.4%	75.1%	96.8%	69.5%	56.7%	69%	73.9%	74.6%	80.8%	77.1%	34.4%	87.4%	65.7%	71.9%	63%	91.6%	83.6%	85.8%	94.5%
CN1CCN(C(=O)c2ccc(NC(=O)Nc3ccc(-c4nc(N5CCOCC5)c5cccn5n4)cc3)cc2)CC1	15.4%	-6.51% (active)	-12% (active)	-13.5% (active)	7.17% (active)	-28.6% (active)	12.4%	1.15% (active)	-20.1% (active)	-11.4% (active)	7.11% (active)	15.3%	-37% (active)	2.25% (active)	-39.5% (active)	4.85% (active)	-43.6% (active)	-40.1% (active)	-21.3% (active)	-22% (active)
O=c1c2cc(-c3ccccc3)sc2nc2sc(-c3ccccc3)nn12	98.9%	104%	104%	102%	100%	84.3%	95.7%	91.6%	93%	109%	103%	93.8%	94.1%	110%	93.2%	100%	98.8%	107%	90.9%	97.9%
Oc1c(Cl)cc(Cl)c2ccc(Cn3cc(-c4ccc(C(F)(F)F)cc4)nn3)nc12	83%	84.2%	96%	99.5%	98.8%	40.5%	-30.1% (active)	96.1%	95.1%	83%	48.9%	4.56% (active)	45.5%	86.7%	5.98% (active)	83.9%	104%	69.4%	58.1%	55.5%
CCOC(=O)CNP(=O)(OC[C@@H](Cc1ccccc1)NC(=O)c1cc2ccccc2s1)Oc1ccccc1 (stereo not given in full)	81.1%	93.2%	93.3%	85.3%	72.7%	69.3%	71.7%	64.8%	89.7%	87.2%	88.8%	19.4%	69.3%	77%	84.4%	85.6%	88.5%	78.9%	81.2%	59.6%
Cc1nc(N2CCOCC2)sc1S(N)(=O)=O	102%	84.5%	94%	94.5%	102%	88.2%	92.8%	101%	101%	104%	105%	110%	96%	101%	103%	94%	94.1%	98%	97.4%	103%
Nc1ncnc2c1N=C(c1ccc(Cl)cc1)CC(c1ccc3c(c1)OCO3)N2 (stereo not given)	100%	90.8%	112%	88.1%	103%	59.8%	89.7%	98.4%	91.6%	98.6%	109%	71.3%	116%	88.6%	80.9%	91.1%	128%	88.3%	110%	118%
CCn1c(=S)sc2c(Nc3ccc(F)cc3)nc(-c3cccnc3)nc21	66.2%	75.2%	76.5%	47.6%	64.5%	18.4%	40.5%	48.7%	20.5%	72.5%	77.5%	77.1%	83.9%	75%	78.6%	56.4%	50.6%	41.5%	78.9%	74.1%
